From PubChem BioAssay come the findings set out here.

The target of this experiment is Epidermal growth factor receptor (Homo sapiens) (UniProt P00533). As to the kind of experiment: compounds binding epidermal growth factor receptor – biochemical, small-molecule microarray, 635 nm fluorescence, primary screen (AID 1104).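 Note: score merges 667 nm emission intensity with spot signal to noise over triplicate slides.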 The conditions noted are these: EGFR binding, higher = more signal.
Epidermal growth factor receptor (Homo sapiens), sequence (P00533 whole entry, looked up): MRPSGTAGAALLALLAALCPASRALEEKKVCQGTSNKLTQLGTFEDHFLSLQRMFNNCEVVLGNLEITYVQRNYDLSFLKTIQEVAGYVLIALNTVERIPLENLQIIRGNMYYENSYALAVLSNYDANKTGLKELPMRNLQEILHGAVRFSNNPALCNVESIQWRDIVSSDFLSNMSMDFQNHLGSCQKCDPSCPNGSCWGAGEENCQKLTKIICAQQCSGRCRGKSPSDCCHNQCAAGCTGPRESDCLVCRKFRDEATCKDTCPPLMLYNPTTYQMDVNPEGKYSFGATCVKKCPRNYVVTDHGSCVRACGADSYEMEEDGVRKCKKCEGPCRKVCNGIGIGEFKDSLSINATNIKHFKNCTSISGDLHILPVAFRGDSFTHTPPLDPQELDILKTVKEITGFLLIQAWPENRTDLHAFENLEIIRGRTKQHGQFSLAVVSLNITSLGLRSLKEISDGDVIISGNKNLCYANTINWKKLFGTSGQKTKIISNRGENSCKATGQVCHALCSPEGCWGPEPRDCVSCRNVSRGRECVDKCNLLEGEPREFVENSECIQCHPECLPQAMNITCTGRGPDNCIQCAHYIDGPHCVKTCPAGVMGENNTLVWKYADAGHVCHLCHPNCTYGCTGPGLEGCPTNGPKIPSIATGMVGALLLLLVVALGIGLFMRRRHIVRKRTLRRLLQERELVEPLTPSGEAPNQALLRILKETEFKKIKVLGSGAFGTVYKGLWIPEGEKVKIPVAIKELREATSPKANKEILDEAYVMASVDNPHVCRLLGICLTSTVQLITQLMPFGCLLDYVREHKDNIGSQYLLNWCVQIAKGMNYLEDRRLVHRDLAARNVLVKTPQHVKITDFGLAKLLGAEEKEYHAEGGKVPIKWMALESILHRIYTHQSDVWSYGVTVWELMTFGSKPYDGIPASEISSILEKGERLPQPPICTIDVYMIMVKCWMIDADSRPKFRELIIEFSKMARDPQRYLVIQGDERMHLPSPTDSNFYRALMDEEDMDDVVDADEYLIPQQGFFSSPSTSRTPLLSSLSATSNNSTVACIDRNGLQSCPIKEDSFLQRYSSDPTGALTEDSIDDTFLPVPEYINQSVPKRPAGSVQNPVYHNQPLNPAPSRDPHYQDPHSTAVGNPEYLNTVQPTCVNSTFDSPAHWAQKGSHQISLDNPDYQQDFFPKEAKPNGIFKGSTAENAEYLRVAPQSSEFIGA
In turn, `Cc1ccccc1C(O)C1C=CC2C(=O)N(C)C(=O)C2N1Nc1ccccc1` (stereo not given) showed a composite z-score of -0.0369.

The compound `COc1cc(CO)ccc1OC(C)=O` gave a composite z-score of 0.558.

On to `CC(=CC1CCCCC1)[C@@H](NC(=O)c1ccc(C(F)(F)F)cc1)c1ccc(-c2ccccc2)cc1`, for which the composite z-score is -0.365.

The compound `COc1ccc([Si](C)(C)[C@H]2[C@H](CCn3cc([C@H](O)c4ccccc4)nn3)O[C@@]3(C(=O)N(Cc4cccc(N5CCC5=O)c4)c4ccccc43)[C@@H]2C)cc1` came in with a composite z-score of -0.0533.

Compound `CCCC[C@H]1OB(O)C[C@H]2C1=C(C)C[C@H]1C(=O)N(Cc3ccccc3)C(=O)[C@H]12` yielded a composite z-score of 0.244.

Compound `CC(C)NC(=O)[C@@H]1c2ccccc2C(=O)N(Cc2ccccc2)[C@H]1c1ccc(CO)cc1` gave a composite z-score of -1.41.

`[N-]=[N+]=NCc1ccccc1C[C@]1(C(=O)NCC(O)CO)N=C(c2ccc(OCCCO)cc2)O[C@H]1c1ccccc1N=[N+]=[N-]` (stereo not given in full) registered a composite z-score of -0.166.

With `C=CCC(OC(C)=O)[C@@H]1[C@@H](N(Cc2ccc(-c3ccccc3)cc2)C(=O)Cc2ccc(F)cc2)c2cc(OCCCO)ccc2N1C(=O)c1ccc2ccccc2n1` (stereo not given in full), the composite z-score was -0.294.

Compound `CO[C@H]1O[C@H](CO)[C@@H](OC(=O)Nc2ccc(Oc3ccccc3)cc2)[C@H](OC(=O)Nc2ccccc2)[C@H]1OC(=O)Nc1ccccc1` had a composite z-score of 0.24.

The compound `CC(C)C(O)C1C=CC2C(=O)N(c3ccccc3)C(=O)C2N1Nc1ccc(C#N)cc1` (stereo not given) came in with a composite z-score of 0.0839.

As for `CC(C)c1ccc(NN2C(C(O)c3c(F)cccc3Cl)C=CC3C(=O)N(c4ccccc4)C(=O)C32)cc1` (stereo not given), the composite z-score stood at 0.389.

Compound `O=C(NCc1ccccc1)[C@]1(CCS(=O)(=O)c2ccccc2)N=C(c2ccc(OCCCO)cc2)O[C@@H]1c1ccccc1` came in with a composite z-score of 0.325.

Turning to `COc1ccc([Si](C)(C)[C@H]2[C@H](CCn3cc(CCO)nn3)O[C@@]3(C(=O)N(Cc4ccc(N5CCOC5=O)cc4)c4ccccc43)[C@@H]2C)cc1`, the composite z-score was -0.0252.

`COCCOC(=O)N1C(=O)[C@@]2(c3cc(C#CC4=CCCCC4)ccc31)[C@H](C(=O)N1CCc3cc(OC)c(OC)cc3C1)[C@H]1C(=O)O[C@H](c3ccccc3)[C@H](c3ccccc3)N1[C@@H]2c1ccccc1OCCO` showed a composite z-score of 0.501.

`Cc1ccccc1C(O)C1C=CC2C(=O)N(C)C(=O)C2N1N1CCCCC1` (stereo not given): the composite z-score was 0.628.

`CCCCC(O)C1C=CC2C(=O)N(C3CCCCC3)C(=O)C2N1Nc1ccc(OC)cc1` (stereo not given) gave a composite z-score of -0.0301.

Compound `O=C(CCN1CCOCC1)c1cccc(O)c1` came in with a composite z-score of 1.74.

With `C=C(COC)C(=O)CC[C@@H](OC(=O)c1cccnc1)c1ccc(CO)o1`, the composite z-score is 0.182.

`O=C1c2ccccc2[C@@]2(Cc3ccccc3N(Cc3ccccc3)C2=O)[C@H](c2ccc(CO)cc2)N1C1CCCCC1` registered a composite z-score of 0.131.

The compound `Cc1ccc(S[C@]2(C(=O)NC3CC3)CC(=O)N(C3CCCCC3)[C@@H]2c2ccc(CO)cc2I)cc1` came in with a composite z-score of 0.396.

`CCOC(=O)C[C@H]1[C@H](OC(=O)c2ccccc2-c2ccccc2)[C@@H](NC(=O)c2ccc3ccccc3c2)c2cc(OCCCO)ccc2N1C(=O)c1ccc2ccccc2n1` registered a composite z-score of 0.289.

Regarding `C[C@H]1NC(=O)[C@H](Cc2ccccc2)NC(=O)[C@@]23C(=O)N[C@@H](Cc4ccccc4)C2[C@H](C)[C@@]2(C)O[C@H]2C3/C=C/C/C=C\CNC1=O` (stereo not given in full), the composite z-score was 0.203.

The compound `COC(=O)C(CC#Cc1ccc2c(c1)[C@]1(C(=O)N2)[C@H](C(=O)NC[C@H](O)c2ccccc2)[C@H]2C(=O)O[C@H](c3ccccc3)[C@H](c3ccccc3)N2[C@@H]1c1ccc(OCCO)cc1)C(=O)OC` showed a composite z-score of 0.767.

`COC(=O)[C@]1(Cc2ccccc2N=[N+]=[N-])N=C(c2ccc(OCCCO)cc2)O[C@@H]1c1ccccc1N=[N+]=[N-]` had a composite z-score of -0.049.

For the compound `COCCOC(=O)N1C(=O)[C@@]2(c3cc(C#CCCO)ccc31)[C@H](C(=O)NC[C@H](O)c1ccccc1)[C@H]1C(=O)O[C@H](c3ccccc3)[C@H](c3ccccc3)N1[C@@H]2c1ccc(O)cc1`, the composite z-score was -0.243.

With `C=CCC(OC(C)=O)[C@@H]1[C@@H](N(Cc2cccc3ccccc23)C(=O)c2cccc3ccccc23)c2cc(OCCCO)ccc2N1C(=O)c1ccc2ccccc2n1` (stereo not given in full), the composite z-score was -0.0538.

In turn, `O=C1C2C=CC(C(O)c3ccc(B(O)O)cc3)N(Nc3ccccc3)C2C(=O)N1c1ccccc1` (stereo not given) registered a composite z-score of -0.134.

`C=C[C@H](COC(C)=O)N(Cc1ccc(OC(C)=O)c(OC)c1)S(=O)(=O)c1ccc(Br)cc1` registered a composite z-score of 0.493.

Compound `CC(C)Cc1ccc(CN2CC[C@@H](NS(=O)(=O)c3ccccc3)C2)cc1` showed a composite z-score of -0.608.

In turn, `O=C1OCC=C[C@H]2OC34C=CCN(c5ccc6ccccc6c5)C(=O)[C@H]3N(CCCO)C(=O)[C@@H]4[C@@H]12` (stereo not given in full) showed a composite z-score of -1.15.

Compound `[N-]=[N+]=NCc1ccccc1C[C@]1(C(=O)O)N=C(c2ccc(OCCCO)cc2)O[C@H]1c1ccccc1CN=[N+]=[N-]` yielded a composite z-score of -0.125.

In turn, `COCCOC(=O)N1C(=O)[C@@]2(c3cc(C#CCC(C(=O)OC)C(=O)OC)ccc31)[C@H](c1ccccc1OCCO)N1[C@H](c3ccccc3)[C@H](c3ccccc3)OC(=O)[C@H]1[C@@H]2C(N)=O` displayed a composite z-score of 0.249.

For the compound `COCC1=C2[C@@H](CCc3ccccc3)OB(O)C[C@@H]2[C@@H]2C(=O)N(Cc3ccccc3)C(=O)[C@@H]2C1`, the composite z-score came out at 0.388.

Compound `CC(C)NC(=O)[C@@H]1c2ccccc2C(=O)N(Cc2ccccc2Cl)[C@H]1c1ccc(CO)cc1` registered a composite z-score of -0.903.

Regarding `COc1cc2c(cc1OC)CN(C(=O)[C@@H]1[C@H]3C(=O)O[C@H](c4ccccc4)[C@H](c4ccccc4)N3[C@H](c3ccccc3OCCO)[C@@]13C(=O)Nc1ccc(C#CCNC(N)=O)cc13)CC2`, the composite z-score turned out to be 0.245.
